Among the data in PubChem BioAssay (Tox21) are Potency and outcome values, retold here.

Records with an inconclusive call do not appear. A number with no mark means an inactive call. Calls of active or inactive are those of the source. Unless noted, the call rests on the fitted dose curve; in most records, active means well fitted curve in the direction sought with a large enough effect in the repeat runs; inconclusive means weak or mixed curves; inactive means no such curve, though single readings can be large; an effect the other way counts as inactive or inconclusive.

Assay [1] is described as follows: qHTS assay to identify small molecule antagonists of the vitamin D receptor (VDR) signaling pathway - cell viability counter screen (AID 743225). Further: nearly all actives have a fitted effect of over 50% in size. Further: potency means the concentration at half of the fitted maximal effect. Summed up:
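Luminescent cell viability (CellTiter-Glo) in VDR-bla HEK 293T cells after 16 h compound exposure at 37C in the presence of 3 nM final 1-alpha,25-dihydroxy vitamin D3.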
For orientation: qHTS replaces the single test concentration by a dilution series.

A short description of assay [2]: qHTS assay to identify small molecule agonists of the NFkB signaling pathway (AID 1159509; active means well fitted curve in the direction sought with a large enough effect in the signal ratio in the repeat runs, not every such curve was filed as active; the % refers to the signal ratio). Summed up:
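After overnight attachment, reporter cells received test compounds, DMSO or positive controls and were incubated 5 hr at 37 C. FRET substrate was then added for 1.5 hr at room temperature before dual-emission fluorescence reading.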

Assay [3] can be described thus: qHTS assay to identify small molecule agonists of the NFkB signaling pathway - cell viability counter screen (AID 1159515; calls by dose curve; further: nearly all actives have a fitted effect of over 55% in size). Summed up:
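Multiplexed viability readout: after the 5 hr compound exposure and 1.5 hr FRET substrate step, CellTiter-Glo reagent went into the same NFkB-bla ME-180 wells; ATP luminescence was measured after 30 min at room temperature.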

The nature of assay [4]: qHTS assay to identify small molecule agonists of the endoplasmic reticulum stress response signaling pathway - cell viability counter screen (AID 1159517; calls by dose curve;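 further: HeLa cells carrying an ER stress response element beta-lactamase reporter; nearly all actives have a fitted effect of over 50% in size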). Summed up: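 Luminescence readout: CellTiter-Glo, 30 min RT, same wells as the ESRE-bla reporter read. HeLa ESRE-bla, 1,500 cells/well, o/n 37 C; cpd 5 hr 37 C/5% CO2.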
Assay [5] in a line: qHTS assay to identify small molecule antagonists of the retinoid-related orphan receptor gamma (ROR-gamma) signaling pathway - cell viability counter screen (AID 1159520). Further: nearly all actives have a fitted effect of over 50% in size. Summed up:
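Tet-on ROR gamma CHO cells (1,000/well) were plated 4 hr, given compounds in DMSO for 2 hr at 37 C, then induced with 1 uM final doxycycline for 16 hr. Viability was read as ATP by CellTiter-Glo luminescence after 30 min.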

Assay [6] in a line: qHTS assay to identify small molecule agonists of the AP-1 signaling pathway - cell viability counter screen (AID 1159525; calls by dose curve; further: nearly all actives have a fitted effect of over 55% in size). A digest of the protocol:
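ME-180 AP-1-bla, 2500 cells/well, Opti-MEM + 0.5% dialyzed FBS; overnight 37 °C; cpd 15-pt titration, 5 h 37 °C; CellTiter-Glo 30 min RT; luminescence read; normalised to TOAB and DMSO controls.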

Assay [7] is described as follows: qHTS assay to identify small molecule agonists of the AP-1 signaling pathway (AID 1159526; calls by dose curve).
Assay [8] in a line: qHTS assay to identify small molecule agonists of the RXR signaling pathway - cell viability counter screen (AID 1159529). Further: nearly all actives have a fitted effect of over 50% in size. Further: potency means the concentration at half of the fitted maximal effect. Summed up: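 Same-well viability check after the LiveBLAzer FRET read: CellTiter-Glo added, luminescence measured after 30 min at room temperature. Reporter HEK 293T cells had been treated with compounds for 16 hr following a 5 hr preincubation.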
Assay [9] can be described thus: qHTS assay to identify small molecule antagonists of the retinoid acid receptor (RAR) signaling pathway - cell viability counter screen (AID 1159551). Further: nearly all actives have a fitted effect of over 35% in size. Summed up: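 Cytotoxicity counter screen in C3RL4 cells: 6 h compound exposure with 1 uM retinol (final), viability from cellular ATP by luminescence.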
A short description of assay [10]: qHTS assay to identify small molecule antagonists of the retinoic acid receptor (RAR) signaling pathway (AID 1159552; further: nearly all actives have a fitted effect of over 50% in size). Summed up:
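Readout: luciferase luminescence, 30 min post-reagent at RT. Setup: C3RL4 RARE reporter cells, compounds plus retinol 1 uM final, 6 hr incubation at 37 C and 5% CO2.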

Assay [11] in a line: qHTS assay to identify small molecule antagonists of the estrogen related receptor (ERR) signaling pathway - cell viability counter screen (AID 1224818). Summed up: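 Cells carrying the ERR pathway reporter were seeded and incubated for 6 hours before compound addition. After a 17.5-hour exposure at 37 C, live-cell protease activity was measured by CellTiter-Fluor fluorescence following 30 minutes of incubation.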

The nature of assay [12]: qHTS assay to identify small molecule antagonists of the estrogen related receptor (ERR) signaling pathway (AID 1224819). Summed up: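 Compounds dissolved in DMSO were pin-transferred onto ERR cells that had been plated 6 h earlier, and cells were then incubated 18 h at 37 C; signal was luciferase luminescence via One-Glo.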
Assay [13] is described as follows: qHTS assay to identify small molecule agonists of the estrogen related receptor (ERR) signaling pathway (AID 1224820). Summed up: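 Quantitative HTS of the LOPAC library used NTP ERR reporter cells treated 18 h at 37 C. Signal is luminescence after One-Glo addition and a 30 min room-temperature incubation.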
The test system of assay [14] is estrogen-related receptor alpha (ERRalpha) with PGC-1alpha coactivator, human. The assay is described as follows: qHTS assay to identify small molecule antagonists of the estrogen related receptor signaling pathway with the pleiotropic PPARgamma coactivator (PGC) (AID 1224821; calls by dose curve). Summed up:
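Quantitative HTS for antagonism: PGC/ERR cells received compounds after 6 h attachment and were incubated 18 h at 37 C, with luminescence (One-Glo) as the endpoint.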

Assay [15] in a line: qHTS assay to identify small molecule antagonists of the estrogen related receptor signaling pathway with the pleiotropic PPARgamma coactivator (PGC) cell viability counter screen (AID 1224822). Summed up: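 Seed PGC/ERR cells (2,000/well); incubate 6 h at 37 C/5% CO2; pin-transfer compounds in DMSO; incubate 17.5 h at 37 C; add CellTiter-Fluor; after 30 min read fluorescence.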

The nature of assay [16]: qHTS assay to identify small molecule agonists of the estrogen related receptor signaling pathway with the pleiotropic PPARgamma coactivator (PGC) (AID 1224823). Summed up:
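Cell-based luciferase assay in the NTP-supplied PGC/ERR line, 2,000 cells/well; 18 h compound exposure at 37 C, luminescence after One-Glo.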

For assay [17], the target named is Retinoic acid receptor RXR-alpha (Homo sapiens) (UniProt P19793). The assay is described as follows: qHTS assay to identify small molecule agonists of the RXR signaling pathway (AID 1159527; calls by dose curve; further: nearly all actives have a fitted effect of over 35% in size; further: potency means the concentration at half of the fitted maximal effect). A digest of the protocol:
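Beta-lactamase reporter assay, agonist format. Engineered HEK 293T line, charcoal-stripped FBS at 2%, overnight (16 hr) exposure, fluorescence at 460 and 530 nm after 405 nm excitation.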

The target in assay [18] is Nuclear receptor ROR-gamma (Homo sapiens) (UniProt P51449). Description: qHTS assay to identify small molecule antagonists of the retinoid-related orphan receptor gamma (ROR-gamma) signaling pathway (AID 1159521; further: nearly all actives have a fitted effect of over 50% in size; further: potency means the concentration at half of the fitted maximal effect). A digest of the protocol:
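CHO cells expressing RORγ under a TET-on promoter, luciferase under RORE control. Dox 1 uM final, 16 h; compounds added 2 h prior. Luminescence decrease measured.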

Assay [19] is described as follows: qHTS assay to identify small molecule agonists of the retinoic acid receptor (RAR) signaling pathway (AID 1159553). The settings on record: C3RL4 RARE luciferase reporter, agonist, 6 h; activation: at 73.3 µM (top of the series). A digest of the protocol:
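Agonist activity was scored in C3RL4 cells bearing a retinoic acid response element luciferase construct. Cells were treated with compounds for 6 hr at 37 C, and luciferase signal was measured as luminescence.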

Sequence of Retinoic acid receptor RXR-alpha (Homo sapiens) (P19793 whole entry, looked up): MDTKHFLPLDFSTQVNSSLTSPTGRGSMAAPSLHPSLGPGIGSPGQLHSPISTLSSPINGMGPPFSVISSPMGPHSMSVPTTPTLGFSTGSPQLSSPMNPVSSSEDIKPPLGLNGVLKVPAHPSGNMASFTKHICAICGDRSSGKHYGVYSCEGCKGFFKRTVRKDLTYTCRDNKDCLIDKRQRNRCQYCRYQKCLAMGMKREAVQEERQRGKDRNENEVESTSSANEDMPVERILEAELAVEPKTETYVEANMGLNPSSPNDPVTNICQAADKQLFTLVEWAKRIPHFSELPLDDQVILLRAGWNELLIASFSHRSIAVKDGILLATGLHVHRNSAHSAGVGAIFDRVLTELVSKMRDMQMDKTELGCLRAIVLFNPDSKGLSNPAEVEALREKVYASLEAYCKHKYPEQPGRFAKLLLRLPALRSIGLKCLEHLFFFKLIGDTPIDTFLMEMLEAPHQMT

Regarding `O=C(CCc1ccc(O)cc1)c1c(O)cc(O)cc1O`, the Potency result in [1], in assay [2], in assay [3], in assay [4], in assay [5] and in assay [6] was “inactive” in each case. Besides, the Potency entry in assay [7], in assay [8], in [9] and in [10] was “inactive” in each case. Moreover, the outcome in assay [11], in [12], in [13], in [14], in [15] and in assay [16] was inactive.
Turning to `CCCCN(CCCC)C(C(N)=O)c1ccc(OC)cc1` (stereo unspecified), the Potency result in assay [1], in assay [2], in assay [3], in assay [4], in assay [5] and in assay [7] was “inactive” each time. For the same compound, the Potency result in [17], in assay [8] and in [9] was “inactive” throughout.
On to `CC1CC(C)C(=O)C1=O` (stereo unspecified), for which the Potency result in assay [1], in [2], in assay [3], in assay [4], in [5] and in assay [6] was “inactive” throughout. Further, the Potency result in [7], in assay [8] and in assay [9] was “inactive” in each case.
Consider `CCCCCC[C@@H](O)C/C=C\CCCCCCCC(=O)O`, for which the Potency result in [2], in [3], in assay [4], in [5], in assay [6] and in [9] was “inactive” throughout. Besides, the figures for the Potency in assay [17] and in assay [8] were 49 µM (active) and 38.9 µM (active), respectively.
As for `O=C1CCCCCCCCCCOCCCCO1`, the Potency result in [1], in [2], in [3], in assay [4], in [5] and in [18] was “inactive” in each case. Moreover, the Potency result in [6], in assay [17], in [9] and in assay [10] was “inactive” in each case.
Take `CCOc1ccc(Cc2nccc3cc(OCC)c(OCC)cc23)cc1OCC`: the Potency entry in assay [2], in assay [3], in [4], in [6], in assay [7] and in assay [8] was “inactive” throughout. Besides, the Potency result in [9], in assay [10] and in assay [19] was “inactive” in each case. Further, in assay [18], the Potency is 7.5 µM (active).
For `Cc1ccc(CO)cc1`, the Potency result in assay [2], in assay [3], in assay [5], in [18], in assay [7] and in [8] was “inactive” throughout. Further, the Potency entry in [9] and in assay [10] was “inactive” throughout.
`O=C1C(=O)c2ccccc2C(O)=C1C1CCC(c2ccc(Cl)cc2)CC1` (stereo unspecified): the Potency was 5.35 µM (active) in assay [1] and 7.5 µM (active) in assay [18]. Besides, the Potency entry in assay [2], in assay [3], in assay [4], in assay [8] and in [9] was “inactive” each time.
Regarding `CCc1ccccc1`, the Potency result in assay [1], in assay [2], in assay [3], in [5], in [18] and in assay [7] was “inactive” in each case. In addition, the Potency result in [8], in assay [9], in assay [10] and in [19] was “inactive” each time.
On to `O=C1c2ccccc2C(=O)c2c(O)c(O)cc(O)c21`, for which the Potency entry in assay [1], in [2], in [3], in [4], in assay [18] and in assay [7] was “inactive” each time. Also, the Potency entry in assay [8] was “inactive”.
As to `CC(CO)CO`, the Potency result in assay [1], in [2], in assay [3], in assay [5], in assay [18] and in [6] was “inactive” in each case. Moreover, the Potency result in assay [7], in [17], in assay [8], in assay [9], in assay [10] and in assay [19] was “inactive” each time.
With `c1ccc(C[n+]2cccc3ccccc32)cc1`, the Potency entry in assay [2], in assay [3], in [5], in assay [18], in [6] and in assay [7] was “inactive” each time. Further, the Potency result in [8], in assay [9], in [10] and in [19] was “inactive” in each case.
